# According to PubChem BioAssay (NCI):
# Compounds without any hit were thinned out: in the full panel of roughly 79,000, 15% have a hit. Values without a mark were called inactive. Calls of active or inactive are those of the source. Rule as the data show it: active = growth inhibition above about 70%; inactive = the rest.
# Legend:
# [1] = NCI Yeast Anticancer Drug Screen. Data for the rad52 strain (AID 147);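 also: 0% = growth of vehicle-treated control cultures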; conditions: S. cerevisiae rad52 mutant growth inhibition, hits give high values
# Outline: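 Compounds are applied to a genetically defined yeast strain lacking normal DNA damage repair, and inhibition of growth is expressed relative to cultures given vehicle only.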
# [2] = NCI Yeast Anticancer Drug Screen. Data for the wt1 strain (AID 149);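 also: 0% = growth of vehicle-treated wt1 cultures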; conditions: S. cerevisiae wt1 strain (SPY 50644) growth inhibition, hits give high values
# Outline: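 Each compound is tested on wt1 yeast and the loss of growth versus vehicle gives the inhibition value.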
# [3] = NCI Yeast Anticancer Drug Screen. Data for the rad50EPP+ strain (AID 151);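 also: 0% = growth of vehicle-treated control cultures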; conditions: S. cerevisiae rad50 mutant strain, hits give high values
# Outline: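 Compounds were applied to the rad50EPP+ yeast strain, which bears a defined DNA repair alteration, and growth inhibition was determined relative to vehicle-treated cultures.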
# [4] = NCI Yeast Anticancer Drug Screen. Data for the mgt1 strain (AID 153); conditions: S. cerevisiae mgt1 mutant growth inhibition, hits give high values
# Outline: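 Strain: mgt1 yeast, one of a set carrying defined DNA damage repair or cell cycle control alterations. Compound-treated growth compared with vehicle.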
# [5] = NCI Yeast Anticancer Drug Screen. Data for the rad50 strain (AID 155);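 also: 0% = growth of vehicle-only cultures of the same strain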; conditions: S. cerevisiae rad50 strain growth inhibition, hits give high values
# Outline: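 Vehicle-treated cultures provide the reference for the growth inhibition reported for compound-exposed, repair-deficient yeast.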
# [6] = NCI Yeast Anticancer Drug Screen. Data for the mec2-1 strain (AID 157); conditions: S. cerevisiae mec2-1 strain, hits give high values
# Outline: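 Strain: mec2-1 (DNA repair/cell cycle alteration). Compound exposure, then growth measured; inhibition expressed relative to vehicle.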
# [7] = NCI Yeast Anticancer Drug Screen. Data for the rad14 strain (AID 159);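 also: 0% = growth of vehicle-treated control cultures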; conditions: S. cerevisiae rad14 strain growth inhibition, hits give high values
# Outline: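 Inhibition of growth is reported for a repair-deficient yeast mutant following compound treatment, calculated relative to cultures that received vehicle.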
# [8] = NCI Yeast Anticancer Drug Screen. Data for the sgs1 mgt1 strain (AID 161);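 also: 0% = growth of cultures given vehicle only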; conditions: S. cerevisiae sgs1 mgt1 strain, hits give high values
# Outline: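 Test agents were incubated with a DNA-repair-mutant yeast strain. Growth was then read and compared against vehicle-treated controls.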
# [9] = NCI Yeast Anticancer Drug Screen. Data for the CLN2oe strain (AID 163);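 also: 0% = growth of vehicle-only control cultures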; conditions: S. cerevisiae CLN2oe strain, hits give high values
# Outline: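 Growth of a genetically modified yeast strain is measured after compound exposure and compared with cultures given vehicle alone.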
# [10] = NCI Yeast Anticancer Drug Screen. Data for the cln2 rad14 strain (AID 165);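 also: 0% = growth equal to vehicle treated cultures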; conditions: S. cerevisiae cln2 rad14 strain, hits give high values
# Outline: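 Compounds are applied to the cln2 rad14 yeast strain, and growth is then compared with that of vehicle-treated cultures to give inhibition.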
# [11] = NCI Yeast Anticancer Drug Screen. Data for the bub3 strain (AID 167); conditions: S. cerevisiae bub3 mutant strain, hits give high values
# Outline: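 Mutant yeast screening strain plus compound; vehicle-treated cultures serve as the 0% inhibition reference.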
# [12] = NCI Yeast Anticancer Drug Screen. Data for the wt2 strain (AID 169); conditions: S. cerevisiae wt2 strain growth inhibition, hits give high values
# Outline: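 This strain belongs to a panel of yeast strains with defined genetic alterations in DNA damage repair or cell cycle control. Compounds are applied, and growth inhibition is measured against vehicle-treated cultures.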
# [13] = NCI Yeast Anticancer Drug Screen. Data for the sgs1 strain (AID 173);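 also: 0% = growth of vehicle-only control cultures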; conditions: S. cerevisiae sgs1 mutant, hits give high values
# Outline: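 Growth of a yeast strain bearing a defined genetic alteration is measured after compound treatment. Inhibition is expressed relative to vehicle-only controls.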
# [14] = NCI Yeast Anticancer Drug Screen. Data for the mlh1 rad18 strain (AID 175); conditions: S. cerevisiae mlh1 rad18 strain growth inhibition, hits give high values
# Outline: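 Read-out is yeast growth inhibition, calculated against vehicle-only controls. The compound was applied to a strain engineered with DNA damage repair alterations.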
# [15] = NCI Yeast Anticancer Drug Screen. Data for the rad18 strain (AID 177); conditions: S. cerevisiae rad18 mutant growth inhibition, hits give high values
# Outline: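 Growth of the mutant yeast strain after compound exposure, normalised to vehicle-only cultures.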
# [16] = at 5.0 µM (retest, dose inferred, filed as 0.5)
# [17] = at 50.0 µM (retest, dose inferred, filed as 5.0)
smiles,measurement,setting,value
CCN(CC)Cc1cc(Nc2c3ccccc3nc3c2[nH]c2ccccc23)cc(CN(CC)CC)c1O,growth inhibition,[1]; at 1.2 µM,32%
same,growth inhibition,[1]; at 3.7 µM,21%
same,growth inhibition,[1]; at 11.0 µM,12%
same,growth inhibition,[1]; at 33.0 µM,7%
same,growth inhibition,[1]; at 100.0 µM,18%
same,growth inhibition,[2]; at 1.2 µM,1%
same,growth inhibition,[2]; at 3.7 µM,2%
same,growth inhibition,[2]; at 11.0 µM,-1%
same,growth inhibition,[2]; at 33.0 µM,0%
same,growth inhibition,[2]; at 100.0 µM,3%
same,growth inhibition,[3]; at 1.2 µM,3%
same,growth inhibition,[3]; at 3.7 µM,1%
same,growth inhibition,[3]; at 11.0 µM,3%
same,growth inhibition,[3]; at 33.0 µM,2%
same,growth inhibition,[3]; at 100.0 µM,13%
same,growth inhibition,[4]; at 1.2 µM,-3%
same,growth inhibition,[4]; at 3.7 µM,-3%
same,growth inhibition,[4]; at 11.0 µM,-3%
same,growth inhibition,[4]; at 33.0 µM,-16%
same,growth inhibition,[4]; at 100.0 µM,1%
same,growth inhibition,[5]; at 1.2 µM,25%
same,growth inhibition,[5]; at 3.7 µM,7%
same,growth inhibition,[5]; [16],-3%
same,growth inhibition,[5]; at 11.0 µM,-4%
same,growth inhibition,[5]; at 33.0 µM,10%
same,growth inhibition,[5]; [17],10%
same,growth inhibition,[5]; at 50.0 µM,17.8%
same,growth inhibition,[5]; at 100.0 µM,23%
same,growth inhibition,[6]; at 1.2 µM,2%
same,growth inhibition,[6]; at 3.7 µM,1%
same,growth inhibition,[6]; [16],-2%
same,growth inhibition,[6]; at 11.0 µM,-1%
same,growth inhibition,[6]; at 33.0 µM,2%
same,growth inhibition,[6]; [17],15%
same,growth inhibition,[6]; at 50.0 µM,21.3%
same,growth inhibition,[6]; at 100.0 µM,5%
same,growth inhibition,[7]; at 1.2 µM,-1%
same,growth inhibition,[7]; at 3.7 µM,-3%
same,growth inhibition,[7]; at 11.0 µM,-1%
same,growth inhibition,[7]; at 33.0 µM,2%
same,growth inhibition,[7]; at 100.0 µM,8%
same,growth inhibition,[8]; [16],-5%
same,growth inhibition,[8]; [17],1%
same,growth inhibition,[8]; at 50.0 µM,-10.1%
same,growth inhibition,[9]; at 1.2 µM,-5%
same,growth inhibition,[9]; at 3.7 µM,-3%
same,growth inhibition,[9]; at 11.0 µM,1%
same,growth inhibition,[9]; at 33.0 µM,3%
same,growth inhibition,[9]; at 100.0 µM,7%
same,growth inhibition,[10]; [16],48%
same,growth inhibition,[10]; [17],61%
same,growth inhibition,[10]; at 50.0 µM,66%
same,growth inhibition,[11]; at 1.2 µM,-2%
same,growth inhibition,[11]; at 3.7 µM,-4%
same,growth inhibition,[11]; [16],16%
same,growth inhibition,[11]; at 11.0 µM,-3%
same,growth inhibition,[11]; at 33.0 µM,-3%
same,growth inhibition,[11]; [17],38%
same,growth inhibition,[11]; at 50.0 µM,-10.2%
same,growth inhibition,[11]; at 100.0 µM,0%
same,growth inhibition,[12]; at 1.2 µM,-1%
same,growth inhibition,[12]; at 3.7 µM,-2%
same,growth inhibition,[12]; at 11.0 µM,-4%
same,growth inhibition,[12]; at 33.0 µM,-2%
same,growth inhibition,[12]; at 100.0 µM,1%
same,growth inhibition,[13]; at 1.2 µM,6%
same,growth inhibition,[13]; at 3.7 µM,3%
same,growth inhibition,[13]; at 11.0 µM,-2%
same,growth inhibition,[13]; at 33.0 µM,-2%
same,growth inhibition,[13]; at 100.0 µM,0%
same,growth inhibition,[14]; [16],13%
same,growth inhibition,[14]; [17],16%
same,growth inhibition,[14]; at 50.0 µM,-11.6%
same,growth inhibition,[15]; at 1.2 µM,16%
same,growth inhibition,[15]; at 3.7 µM,9%
same,growth inhibition,[15]; at 11.0 µM,-2%
same,growth inhibition,[15]; at 33.0 µM,-11%
same,growth inhibition,[15]; at 100.0 µM,-7%
CC(C)OC(=O)c1ccc(CCc2cc(O)c(Br)cc2O)cc1,growth inhibition,[1]; at 1.2 µM,37%
same,growth inhibition,[1]; at 3.7 µM,50%
same,growth inhibition,[1]; at 11.0 µM,56%
same,growth inhibition,[1]; at 33.0 µM,53%
same,growth inhibition,[1]; at 100.0 µM,79% (active)
same,growth inhibition,[2]; at 1.2 µM,26%
same,growth inhibition,[2]; at 3.7 µM,33%
same,growth inhibition,[2]; at 11.0 µM,45%
same,growth inhibition,[2]; at 33.0 µM,27%
same,growth inhibition,[2]; at 100.0 µM,98% (active)
same,growth inhibition,[3]; at 1.2 µM,66%
same,growth inhibition,[3]; at 3.7 µM,80% (active)
same,growth inhibition,[3]; at 11.0 µM,94% (active)
same,growth inhibition,[3]; at 33.0 µM,97% (active)
same,growth inhibition,[3]; at 100.0 µM,94% (active)
same,growth inhibition,[4]; at 1.2 µM,55%
same,growth inhibition,[4]; at 3.7 µM,70% (active)
same,growth inhibition,[4]; at 11.0 µM,71% (active)
same,growth inhibition,[4]; at 33.0 µM,72% (active)
same,growth inhibition,[4]; at 100.0 µM,94% (active)
same,growth inhibition,[5]; at 1.2 µM,34%
same,growth inhibition,[5]; at 3.7 µM,49%
same,growth inhibition,[5]; [16],27%
same,growth inhibition,[5]; at 11.0 µM,66%
same,growth inhibition,[5]; at 33.0 µM,98% (active)
same,growth inhibition,[5]; [17],99% (active)
same,growth inhibition,[5]; at 50.0 µM,86.2% (active)
same,growth inhibition,[5]; at 100.0 µM,97% (active)
same,growth inhibition,[6]; at 1.2 µM,6%
same,growth inhibition,[6]; at 3.7 µM,20%
same,growth inhibition,[6]; [16],42%
same,growth inhibition,[6]; at 11.0 µM,30%
same,growth inhibition,[6]; at 33.0 µM,32%
same,growth inhibition,[6]; [17],99% (active)
same,growth inhibition,[6]; at 50.0 µM,91.2% (active)
same,growth inhibition,[6]; at 100.0 µM,87% (active)
same,growth inhibition,[7]; at 1.2 µM,43%
same,growth inhibition,[7]; at 3.7 µM,53%
same,growth inhibition,[7]; at 11.0 µM,75% (active)
same,growth inhibition,[7]; at 33.0 µM,96% (active)
same,growth inhibition,[7]; at 100.0 µM,92% (active)
same,growth inhibition,[8]; [16],31%
same,growth inhibition,[8]; [17],98% (active)
same,growth inhibition,[8]; at 50.0 µM,88.5% (active)
same,growth inhibition,[9]; at 1.2 µM,-5%
same,growth inhibition,[9]; at 3.7 µM,19%
same,growth inhibition,[9]; at 11.0 µM,53%
same,growth inhibition,[9]; at 33.0 µM,92% (active)
same,growth inhibition,[9]; at 100.0 µM,95% (active)
same,growth inhibition,[10]; [16],1%
same,growth inhibition,[10]; [17],96% (active)
same,growth inhibition,[10]; at 50.0 µM,91.8% (active)
same,growth inhibition,[11]; at 1.2 µM,22%
same,growth inhibition,[11]; at 3.7 µM,22%
same,growth inhibition,[11]; [16],4%
same,growth inhibition,[11]; at 11.0 µM,52%
same,growth inhibition,[11]; at 33.0 µM,98% (active)
same,growth inhibition,[11]; [17],91% (active)
same,growth inhibition,[11]; at 50.0 µM,88.9% (active)
same,growth inhibition,[11]; at 100.0 µM,92% (active)
same,growth inhibition,[12]; at 1.2 µM,18%
same,growth inhibition,[12]; at 3.7 µM,39%
same,growth inhibition,[12]; at 11.0 µM,95% (active)
same,growth inhibition,[12]; at 33.0 µM,98% (active)
same,growth inhibition,[12]; at 100.0 µM,95% (active)
same,growth inhibition,[13]; at 1.2 µM,47%
same,growth inhibition,[13]; at 3.7 µM,60%
same,growth inhibition,[13]; at 11.0 µM,58%
same,growth inhibition,[13]; at 33.0 µM,61%
same,growth inhibition,[13]; at 100.0 µM,95% (active)
same,growth inhibition,[14]; [16],45%
same,growth inhibition,[14]; [17],99% (active)
same,growth inhibition,[14]; at 50.0 µM,85.2% (active)
